Results as given in PubChem BioAssay.
For some assays here: Entries with a potency or affinity are not part of this list. Active and inactive are the calls of the source. Unless noted, how the calls were made is not given here.

Legend:
[1] = antimalarial activity against Dd2 strain (AID 2302;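 active means growth inhibition above 50% at the single 2 µM test dose, taken to imply half-maximal potency below 2 µM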;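 further: 0% = DMSO untreated growth and 100% = chloroquine plus artemisinin killed control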); conditions: P. falciparum Dd2 in RBCs, LDH growth readout, 72 h; at 2 µM; stronger effect = higher value
[2] = human hepatoma cell viability loss – ATP luminescence, cytotoxicity control for P. falciparum antimalarial project, primary screen (AID 2303;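 active means inhibition above 50%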;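 further: 0% = DMSO wells and 100% = digitonin-killed cells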); conditions: HepG2 viability, 24-48 h, at 10 µM, stronger effect = higher value
[3] = target: L-lactate dehydrogenase (Plasmodium falciparum (isolate CDC / Honduras)) (UniProt Q27743); test: PfLDH activity inhibition – cell lysate, 3D7 strain, counter-screen for P. falciparum growth inhibition project (AID 2304);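 further: 0% = vehicle and 100% = reference inhibitor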; conditions: P. falciparum 3D7 crude extract, LDH APAD/NBT absorbance; at 2 µM; stronger effect = higher value
[4] = inhibition of 3D7 malaria parasite growth – strain 3D7 (AID 2306);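 further: 0% = DMSO wells and 100% = chloroquine plus artemisinin control wells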; conditions: P. falciparum 3D7 erythrocytic growth, LDH absorbance, 72 h; at 2 µM; stronger effect = higher value
[5] = target: Calcium-dependent protein kinase 1 (Plasmodium falciparum (isolate 3D7)) (UniProt P62344); test: PfCDPK1 kinase inhibitors, biochemical, TCAMS library (AID 1159585; cut-off not given, nearly all actives have IC50 up to about 0.98 µM;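 further: inhibitors leave more ATP so luminescence rises with inhibition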); conditions: recombinant PfCDPK1, Kinase-Glo ATP depletion luminescence
[6] = target: Plasmodium falciparum protein kinase 6 (PK6, PF3D7_1337100) (UniProt Q8IDW1); test: PfPK6 kinase inhibitors, biochemical, TCAMS library (AID 1159586); conditions: recombinant PfPK6, Kinase-Glo ATP depletion luminescence
[7] = target: Protein kinase 7 (PK7), Plasmodium falciparum 3D7 (PF3D7_0213400) (UniProt Q7YTF7); test: inhibition of Plasmodium PK7 catalytic activity – biochemical, TCAMS antimalarial set, Kinase-Glo luminescence (AID 1159587); conditions: recombinant PfPK7, Kinase-Glo ATP depletion luminescence
[8] = target: Calcium-dependent protein kinase 4 (Plasmodium falciparum (isolate 3D7)) (UniProt Q8IBS5); test: PfCDPK4 kinase inhibitors, biochemical, TCAMS library (AID 1159588; cut-off not given, nearly all actives have IC50 up to about 0.91 µM); conditions: recombinant PfCDPK4, Kinase-Glo ATP depletion luminescence
Calcium-dependent protein kinase 4 (Plasmodium falciparum (isolate 3D7)), sequence (Q8IBS5 whole entry, looked up): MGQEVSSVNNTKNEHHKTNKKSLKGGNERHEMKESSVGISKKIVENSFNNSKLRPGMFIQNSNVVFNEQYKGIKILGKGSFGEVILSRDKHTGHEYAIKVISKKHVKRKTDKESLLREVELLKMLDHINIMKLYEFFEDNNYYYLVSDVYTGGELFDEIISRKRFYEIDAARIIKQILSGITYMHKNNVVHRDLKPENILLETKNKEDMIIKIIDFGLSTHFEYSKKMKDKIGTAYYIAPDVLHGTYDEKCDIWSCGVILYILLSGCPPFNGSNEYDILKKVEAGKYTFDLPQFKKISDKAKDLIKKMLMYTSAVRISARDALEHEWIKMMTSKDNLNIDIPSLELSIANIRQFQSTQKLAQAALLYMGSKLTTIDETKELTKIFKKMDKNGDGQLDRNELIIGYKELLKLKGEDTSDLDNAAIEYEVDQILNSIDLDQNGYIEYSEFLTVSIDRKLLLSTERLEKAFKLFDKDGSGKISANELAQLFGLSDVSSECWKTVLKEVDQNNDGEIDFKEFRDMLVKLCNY

L-lactate dehydrogenase (Plasmodium falciparum (isolate CDC / Honduras)), sequence (Q27743 whole entry, looked up): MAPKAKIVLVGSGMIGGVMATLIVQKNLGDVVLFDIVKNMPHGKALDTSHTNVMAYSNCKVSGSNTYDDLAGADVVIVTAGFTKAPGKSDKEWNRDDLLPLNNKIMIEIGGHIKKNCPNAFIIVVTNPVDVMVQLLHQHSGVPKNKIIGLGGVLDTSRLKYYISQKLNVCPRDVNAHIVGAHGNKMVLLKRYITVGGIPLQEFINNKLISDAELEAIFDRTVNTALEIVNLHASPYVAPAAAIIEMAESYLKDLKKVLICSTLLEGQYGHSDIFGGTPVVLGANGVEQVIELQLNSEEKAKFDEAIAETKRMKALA
Calcium-dependent protein kinase 1 (Plasmodium falciparum (isolate 3D7)), sequence (P62344 whole entry, looked up): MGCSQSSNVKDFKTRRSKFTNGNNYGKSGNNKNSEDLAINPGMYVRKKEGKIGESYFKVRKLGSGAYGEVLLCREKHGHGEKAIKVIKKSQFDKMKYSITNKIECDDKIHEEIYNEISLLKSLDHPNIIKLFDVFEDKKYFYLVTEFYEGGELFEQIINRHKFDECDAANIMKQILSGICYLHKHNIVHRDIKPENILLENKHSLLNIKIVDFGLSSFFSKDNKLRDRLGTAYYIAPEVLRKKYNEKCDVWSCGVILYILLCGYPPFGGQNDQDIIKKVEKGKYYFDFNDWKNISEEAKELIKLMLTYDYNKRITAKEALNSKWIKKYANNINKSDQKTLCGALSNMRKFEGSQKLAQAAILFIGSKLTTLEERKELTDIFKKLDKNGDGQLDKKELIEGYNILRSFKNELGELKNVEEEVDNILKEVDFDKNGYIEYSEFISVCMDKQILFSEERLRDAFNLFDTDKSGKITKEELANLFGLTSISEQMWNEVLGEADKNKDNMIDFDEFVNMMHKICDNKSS
Plasmodium falciparum protein kinase 6 (PK6, PF3D7_1337100), sequence (Q8IDW1 1-305): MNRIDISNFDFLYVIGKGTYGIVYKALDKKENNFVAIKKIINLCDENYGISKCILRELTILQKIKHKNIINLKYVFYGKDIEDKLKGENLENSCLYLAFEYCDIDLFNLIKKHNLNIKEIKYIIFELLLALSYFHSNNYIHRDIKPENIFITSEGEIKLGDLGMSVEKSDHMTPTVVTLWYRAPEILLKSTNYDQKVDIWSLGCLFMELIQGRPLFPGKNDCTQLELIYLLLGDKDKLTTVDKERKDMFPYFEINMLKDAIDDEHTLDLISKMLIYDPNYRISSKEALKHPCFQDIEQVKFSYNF
Protein kinase 7 (PK7), Plasmodium falciparum 3D7 (PF3D7_0213400), sequence (Q7YTF7 1-343): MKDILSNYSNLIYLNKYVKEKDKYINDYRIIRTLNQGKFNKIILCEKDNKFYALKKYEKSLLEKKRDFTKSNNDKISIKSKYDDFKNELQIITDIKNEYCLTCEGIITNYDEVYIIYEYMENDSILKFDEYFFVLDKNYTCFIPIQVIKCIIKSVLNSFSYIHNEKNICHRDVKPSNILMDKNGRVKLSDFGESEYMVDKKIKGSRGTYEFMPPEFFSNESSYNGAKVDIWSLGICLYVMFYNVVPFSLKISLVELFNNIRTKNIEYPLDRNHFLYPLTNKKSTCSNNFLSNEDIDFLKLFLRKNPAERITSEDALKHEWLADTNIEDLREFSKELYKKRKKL

Cc1cc(-c2ccc3c(c2)CCN(CCC2CCC(NC(=O)/C=C/c4cccc(F)c4)CC2)CC3)on1 (stereo not given)
inactive: growth inhibition [1] 19% | inhibition [2] 23% | inhibition [3] -10% | outcome [5] | outcome [6] | outcome [7] | outcome [8]
active: growth inhibition [4] 95%

Cn1nccc1C(=O)NCCNCc1cccc(-c2ccc(-c3nc4ccccc4[nH]3)s2)c1
active: growth inhibition [1] 94% | growth inhibition [4] 100%
inactive: inhibition [2] 22% | inhibition [3] -4% | outcome [5] | outcome [6] | outcome [7] | outcome [8]

COc1ccc2c(=O)ccn(CCN3CCC(NCc4ccc5c(n4)NC(=O)CS5)CC3)c2c1
active: growth inhibition [1] 99% | growth inhibition [4] 98%
inactive: inhibition [2] 7% | inhibition [3] 1% | outcome [5] | outcome [6] | outcome [7] | outcome [8]

CC(CN1CCN(C)CC1)C(=O)Nc1ccc(-c2ccc(-c3nc4ccccc4[nH]3)cc2)cc1 (stereo not given)
active: growth inhibition [1] 87% | growth inhibition [4] 92%
inactive: inhibition [2] 13% | inhibition [3] 4% | outcome [5] | outcome [6] | outcome [7] | outcome [8]

C[C@]12CC3CC(Nc4nc(N5CCOCC5)nc5ccccc45)(C1)C[C@@](C)(C3)C2
inactive: growth inhibition [1] 14% | inhibition [2] 31% | inhibition [3] -5% | outcome [5] | outcome [6] | outcome [7] | outcome [8]
active: growth inhibition [4] 95%

C[C@@H](NCCc1cccc(Cl)c1)[C@@H](O)c1ccc(OCCCCCCOc2ccc([C@H](O)[C@@H](C)NCCc3cccc(Cl)c3)cc2)cc1
active: growth inhibition [1] 100% | inhibition [2] 96% | growth inhibition [4] 100%
inactive: inhibition [3] -1% | outcome [5] | outcome [6] | outcome [7] | outcome [8]

Fc1ccc(CNc2ccc3ncc(-c4cccnc4)n3n2)cc1
inactive: growth inhibition [1] 7% | inhibition [2] 7% | inhibition [3] -2% | outcome [5] | outcome [6] | outcome [7] | outcome [8]
active: growth inhibition [4] 87%

CN1CCN(CC(=O)Nc2cccc(-c3cccc(-c4nc5ccc(F)cc5[nH]4)c3)c2)CC1
inactive: inhibition [2] 16% | inhibition [3] 6% | outcome [5] | outcome [6] | outcome [7] | outcome [8]
active: growth inhibition [1] 98% | growth inhibition [4] 100%

CC(C)(C)c1ccc(CN2CCC(NC(=O)c3ccc(-c4cccc(Cl)c4)s3)CC2)cc1
inactive: growth inhibition [1] 47% | inhibition [2] 36% | inhibition [3] 5% | outcome [5] | outcome [6] | outcome [7] | outcome [8]
active: growth inhibition [4] 99%

O=C(Nc1ccc(Cl)c(Cl)c1)Nc1ccc2nccc(N3CCNCC3)c2c1
active: growth inhibition [1] 62% | growth inhibition [4] 99%
inactive: inhibition [2] 18% | inhibition [3] -6% | outcome [5] | outcome [6] | outcome [7] | outcome [8]

Cn1nc(-c2ccc(NC(=O)Nc3cc(C(F)(F)F)cc(C(F)(F)F)c3)c(F)c2)c2cnc(NCCN3CCOCC3)nc21
inactive: growth inhibition [1] 37% | inhibition [2] 43% | inhibition [3] -6% | outcome [5] | outcome [6] | outcome [7] | outcome [8]
active: growth inhibition [4] 94%

O=S(=O)(/C=C/c1ccccc1)N(Cc1ccc(-c2ccc(CNCCc3ccccn3)cc2)cc1)CC1CCCCN1 (stereo not given)
active: growth inhibition [1] 97% | growth inhibition [4] 100%
inactive: inhibition [2] 46% | inhibition [3] -4% | outcome [5] | outcome [6] | outcome [7] | outcome [8]

OCCC1CCN(Cc2ccc(-c3ccc(-c4nc5ccccc5[nH]4)cc3)cc2)CC1
inactive: inhibition [2] 35% | inhibition [3] 2% | outcome [5] | outcome [6] | outcome [7] | outcome [8]
active: growth inhibition [1] 98% | growth inhibition [4] 99%

CN(CCN1CCC(c2c[nH]c3ccccc23)CC1)C(=O)OCCCCCNC(=O)/C=C/c1ccc(Cl)c(Cl)c1
active: growth inhibition [4] 95%
inactive: growth inhibition [1] 44% | inhibition [2] 39% | inhibition [3] -4% | outcome [5] | outcome [6] | outcome [7] | outcome [8]

Cc1ccccc1C1CCN(C2CCC(NC(=O)/C=C/c3ccc(F)c(F)c3)CC2)CC1 (stereo not given)
active: growth inhibition [4] 93%
inactive: growth inhibition [1] 7% | inhibition [2] 34% | inhibition [3] -1% | outcome [5] | outcome [6] | outcome [7] | outcome [8]

CC1(C)N=C(N)N=C(N)N1OCCSCc1cc(Cl)sc1Cl
active: growth inhibition [1] 72% | inhibition [2] 70% | growth inhibition [4] 93%
inactive: inhibition [3] -2% | outcome [5] | outcome [6] | outcome [7] | outcome [8]

O=c1c(NCCCN(Cc2ccc(F)cc2)c2ccccn2)c(NCc2cccnc2)c1=O
inactive: inhibition [2] -2% | inhibition [3] -2% | outcome [5] | outcome [6] | outcome [7] | outcome [8]
active: growth inhibition [1] 92% | growth inhibition [4] 101%

Cc1cccc2[nH]c(-c3cccc(-c4ccc(NC(=O)COc5ccccc5C(N)=O)cc4)c3)nc12
active: growth inhibition [4] 101%
inactive: growth inhibition [1] 47% | inhibition [2] 18% | inhibition [3] -8% | outcome [5] | outcome [6] | outcome [7] | outcome [8]

COc1cc(NC(=O)NC(CCN2CCC3(CCc4ccccc43)CC2)c2ccc(Cl)c(Cl)c2)cc(OC)c1OC (stereo not given)
inactive: inhibition [3] 6% | outcome [5] | outcome [6] | outcome [7] | outcome [8]
active: growth inhibition [1] 66% | inhibition [2] 66% | growth inhibition [4] 90%

FC(F)(F)c1ccc2nc(-c3ccc(-c4cccc(CNCc5cnn(-c6ccccc6)n5)c4)s3)[nH]c2c1
inactive: inhibition [2] 38% | inhibition [3] -2% | outcome [5] | outcome [6] | outcome [7] | outcome [8]
active: growth inhibition [1] 91% | growth inhibition [4] 101%

FC(F)(F)COc1ccc(CCNCCCCNCCc2ccc(OCC(F)(F)F)c3ccccc23)c2ccccc12
active: growth inhibition [1] 70% | inhibition [2] 100% | growth inhibition [4] 99%
inactive: inhibition [3] 4% | outcome [5] | outcome [6] | outcome [7] | outcome [8]

CCNc1cc(C(=O)N[C@@H](Cc2ccccc2)[C@H](O)CN[C@H]2C[C@@H]3CC[C@H]2C3)cc(N2CCCCS2(=O)=O)c1
active: growth inhibition [1] 73% | growth inhibition [4] 99%
inactive: inhibition [2] -4% | inhibition [3] 1% | outcome [5] | outcome [6] | outcome [7] | outcome [8]

CNC(=S)NN=C(C)c1ccccn1
inactive: inhibition [3] -4% | outcome [5] | outcome [6] | outcome [7] | outcome [8]
active: growth inhibition [1] 99% | inhibition [2] 64% | growth inhibition [4] 98%

Cc1[nH]c(C)c(-c2ccc(-c3ccc(C(F)F)cc3)nc2)c(=O)c1Cl
active: growth inhibition [1] 96% | growth inhibition [4] 97%
inactive: inhibition [2] 0% | inhibition [3] -2% | outcome [5] | outcome [6] | outcome [7] | outcome [8]

Cc1nnc(N2C(=N)SC(=Cc3ccc(-c4ccc(OC(F)(F)F)cc4)o3)C2=O)s1
inactive: inhibition [2] 37% | inhibition [3] -7% | outcome [5] | outcome [6] | outcome [7] | outcome [8]
active: growth inhibition [1] 58% | growth inhibition [4] 85%

O=C(Nc1ccccc1)N(Cc1cccc(-c2cccc(CNCc3ccc4c(c3)OCO4)c2)c1)C1CCN(Cc2ccccc2)CC1
active: growth inhibition [1] 84% | inhibition [2] 96% | growth inhibition [4] 101%
inactive: inhibition [3] 0% | outcome [5] | outcome [6] | outcome [7] | outcome [8]

C[C@H](Cc1ccc(OCCCCCCOc2ccc(C[C@@H](C)NC(=O)[C@H](O)c3cccc(Cl)c3)cc2)cc1)NC[C@H](O)c1cccc(Cl)c1
inactive: inhibition [2] 39% | inhibition [3] -3% | outcome [5] | outcome [6] | outcome [7] | outcome [8]
active: growth inhibition [1] 99% | growth inhibition [4] 99%

CC(C)N(Cc1ccccc1)C(=O)CN1C(=O)COc2ccc(S(=O)(=O)N3CCCCCC3)cc21
inactive: inhibition [2] -11% | inhibition [3] -3% | outcome [5] | outcome [6] | outcome [7] | outcome [8]
active: growth inhibition [1] 99% | growth inhibition [4] 99%

CN(C)Cc1cccc(-c2ccc(NC(=O)c3ccc4c(=O)n(Cc5ccoc5)cnc4c3)cc2)c1
inactive: growth inhibition [1] 9% | inhibition [3] 3% | outcome [5] | outcome [6] | outcome [7] | outcome [8]
active: inhibition [2] 54% | growth inhibition [4] 98%

CN1CCC(C(=O)N(Cc2ccc(-c3ccc(CNCCc4ccc(S(C)(=O)=O)cc4)cn3)cc2)Cc2ccc3c(c2)OCO3)CC1
inactive: inhibition [2] 16% | inhibition [3] -3% | outcome [5] | outcome [6] | outcome [7] | outcome [8]
active: growth inhibition [1] 51% | growth inhibition [4] 91%

COc1cc(C)nc2ccc(NC(=O)Nc3ccccc3[N+](=O)[O-])cc12
inactive: inhibition [2] 6% | inhibition [3] -1% | outcome [5] | outcome [6] | outcome [7] | outcome [8]
active: growth inhibition [1] 58% | growth inhibition [4] 101%

Cc1ccc(N2C(N)=NC(N)=NC2(C)C)cc1Cl
active: growth inhibition [1] 77% | inhibition [2] 66% | growth inhibition [4] 90%
inactive: inhibition [3] -4% | outcome [5] | outcome [6] | outcome [7] | outcome [8]

O=C1C2=C(Nc3ccccc3SC2c2cccs2)c2ccccc21 (stereo not given)
inactive: inhibition [2] 8% | inhibition [3] 5% | outcome [5] | outcome [6] | outcome [7] | outcome [8]
active: growth inhibition [1] 93% | growth inhibition [4] 96%

Cc1cccc(-c2ccc(NC(=O)C3CCN(Cc4cccc(O)c4)CC3)cc2)c1
active: growth inhibition [1] 64% | growth inhibition [4] 92%
inactive: inhibition [2] 21% | inhibition [3] 0% | outcome [5] | outcome [6] | outcome [7] | outcome [8]

O=C(NC(=S)Nc1cc(C(F)(F)F)cc(C(F)(F)F)c1)c1ccc(Cl)cc1
inactive: inhibition [2] 31% | inhibition [3] 0% | outcome [5] | outcome [6] | outcome [7] | outcome [8]
active: growth inhibition [1] 99% | growth inhibition [4] 96%

OC1CCCN(Cc2ccc(-c3ccc(-c4nc5ccc(F)cc5[nH]4)s3)cc2)C1 (stereo not given)
active: growth inhibition [1] 99% | growth inhibition [4] 100%
inactive: inhibition [2] 40% | inhibition [3] -5% | outcome [5] | outcome [6] | outcome [7] | outcome [8]

O=C(Nc1cccc(CN2CCCN(Cc3ccc(O)cc3)CC2)c1)c1cccc(F)c1
active: growth inhibition [4] 92%
inactive: growth inhibition [1] 4% | inhibition [2] 22% | inhibition [3] -2% | outcome [5] | outcome [6] | outcome [7] | outcome [8]

Clc1ccc(C=NNc2ccnc3ccccc23)cc1
inactive: inhibition [2] 5% | inhibition [3] 1% | outcome [5] | outcome [6] | outcome [7] | outcome [8]
active: growth inhibition [1] 97% | growth inhibition [4] 100%

O=C(/C=C/c1ccc(Cl)c(Cl)c1)NCCCCCN1CCC(NC(=O)Nc2cc(Cl)nc(Cl)c2)CC1
active: growth inhibition [4] 102%
inactive: growth inhibition [1] 2% | inhibition [2] 4% | inhibition [3] -8% | outcome [5] | outcome [6] | outcome [7] | outcome [8]

COc1ccccc1-c1sccc1C(=O)NC1(c2cc(Cl)cc(Cl)c2)CCCC1
inactive: inhibition [2] -5% | inhibition [3] -3% | outcome [5] | outcome [6] | outcome [7] | outcome [8]
active: growth inhibition [1] 95% | growth inhibition [4] 88%
